# From PubChem
# HER2 expr 66K = inhibitors of Her2 protein expression, primary screen, SKBR-3 cells, AlphaScreen, 66K library | AID 645, 2007 | SKBR-3 HER2 protein level, 18-24 h; active compounds read low | Receptor tyrosine-protein kinase erbB-2 (Homo sapiens), P04626 | hit rate 0.69% among 65,000 | HER2 level % of control, % at 10 µM;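 active = HER2 level under 5% of the carrier-only control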;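 also: 100% = DMSO carrier and 0% = 500 nM PU-H71 HSP90 inhibitor; lower value means stronger loss of Her2 protein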
# CatB mix inh = cathepsin B inhibitors from pooled compounds, primary screen, biochemical, compound mixtures, AMC fluorescence. P07858. Purified cathepsin B, AMC dipeptide fluorescence. inhibition, %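 (ten-compound pools at 5 µM per compound and 50 µM total)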. hit rate 0.06% among 62,000; in the data active = inhibition above about 22%, passing the limit was not always enough;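 also: 0% = enzyme without compound and 100% = no enzyme blank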
# WNV protease inh = inhibitors of WNV NS2B-NS3 protease, primary screen, biochemical, fluorogenic substrate. z-score (concentration not given with the values). hit rate 0.18% among 65,000. fluorogenic substrate Ex360/Em465; active compounds read low. Genome polyprotein (West Nile virus), P06935; in the data active = z-score below about -3
# Target sequence (P06935 1371-1501 limits assumed): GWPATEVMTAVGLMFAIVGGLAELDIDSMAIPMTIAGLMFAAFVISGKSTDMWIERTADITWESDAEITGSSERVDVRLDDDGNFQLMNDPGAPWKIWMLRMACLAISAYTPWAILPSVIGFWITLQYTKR
# Target sequence (P06935 1502-1679 limits assumed): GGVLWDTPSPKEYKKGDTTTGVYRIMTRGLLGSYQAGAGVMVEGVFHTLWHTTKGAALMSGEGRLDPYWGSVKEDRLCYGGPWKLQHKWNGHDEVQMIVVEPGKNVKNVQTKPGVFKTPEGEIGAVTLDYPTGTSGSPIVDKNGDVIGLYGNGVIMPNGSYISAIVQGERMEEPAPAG
# CatB inh = human cathepsin B inhibitors, primary screen, biochemical, fluorogenic substrate; P07858; purified cathepsin B, fluorescence; inhibition, %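 (tested at 10 µM)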; hit rate 0.1% among 63,000; AID 453, 2006; in the data active = inhibition above about 21%;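 also: 0% = enzyme with no compound and 100% = no enzyme blank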
# CatS block = inhibitors of human cathepsin S, biochemical, compound mixtures. inhibition, %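 (tested at 5 µM per compound within 10-compound mixtures)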. AID 501, 2006. recombinant cathepsin S, AMC dipeptide fluorescence, pooled mixtures. hit rate 0.06% among 62,000. P25774; in the data active = inhibition above about 32%, passing the limit was not always enough;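 also: 0% = enzyme without compound and 100% = blank without enzyme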
# CatL inh = inhibitors of human cathepsin L, biochemical; hit rate 0.17% among 58,000; inhibition, %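 (tested at 10 µM)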; Procathepsin L (Homo sapiens), P07711; purified cathepsin L, fluorogenic substrate, fluorescence; in the data active = inhibition above about 45%;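 also: 0% = enzyme with no compound and 100% = no enzyme blank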
# Target sequence (P07711 114-288 limits assumed): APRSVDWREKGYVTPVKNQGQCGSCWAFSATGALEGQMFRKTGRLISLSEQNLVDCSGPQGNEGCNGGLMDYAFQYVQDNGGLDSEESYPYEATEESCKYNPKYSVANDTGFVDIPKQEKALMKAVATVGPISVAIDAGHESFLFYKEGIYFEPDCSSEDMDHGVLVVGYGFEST
# Target sequence (P07711 292-333 limits assumed): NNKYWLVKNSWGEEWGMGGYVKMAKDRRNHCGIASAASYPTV
# Active calls of the source: *; x = no result given; ! = repeats disagree. Hits are enriched below; roughly 1.1% of the tested compounds scored in any of these assays.
SMILES,HER2 expr 66K,CatB mix inh,WNV protease inh,CatB inh,CatS block,CatL inh
Cc1cccn2c(=O)c(C=NCc3ccco3)c(Nc3ccc(Cl)cc3)nc12,86,3,-3.3*,2,6,6
CCc1cc(-c2[nH]ncc2-c2ccc3c(c2)OCO3)c(O)cc1O,-1.1*,0,-0.68,3,7,-3
O=C(Nc1cccc(-c2nc3ccccc3[nH]2)c1)c1cccc(NC(=O)c2ccco2)c1,-17*,0,0.01,9,14,31
Cc1nn(Cc2ccccc2)c(C)c1NC(=O)c1cc(-c2cccs2)on1,80,-3,0.49,3,0,20
Cn1c(=O)c2c(nc(NCCCN3CCOCC3)n2Cc2ccc(Cl)cc2Cl)n(C)c1=O,96,-8,0.16,0,-8,x
CCCCc1ccc(C(=O)NC(C(=O)O)C(C)C)cc1 (stereo not drawn),88,3,-0.08,9,7,32
COc1ccc2c3c(cccc13)NN=C2C,90,3,-4.5*,7,24,x
COc1ccc(Nc2ccc3c(c2)=NC2(CCCCC2)[N+]=3[O-])cc1,-56*,9,1.3,7,7,1
Cn1cc(C(=O)NC2CCCCC2)c(=O)c2cc(S(=O)(=O)N3CCCC3)ccc21,-4.8*,2,0.9,-2,-9,2
Cn1cc(C(=O)NCN2CCCCC2)c2ccccc21,102,3,-6.6*,1,17,12
COc1ccccc1-n1c(SCC(=O)N2CCOCC2)nc(O)c(Cc2ccccc2)c1=O,112,-2,-8.6*,0,9,2
COc1ccc2c(c1OC)C(=O)OC2Nc1ccccc1S(=O)(=O)C(F)F (stereo not drawn),-21*,8,-1,-6,8,0
CCCS(=O)(=O)N1CCC(C(=O)NCc2ccccc2Cl)CC1,105,1,0.06,0,-2,-1
CCCc1nc2oc3c(N4CCNCC4)ncnc3c2c2c1CCCC2,-15*,3,-1.6,-7,16,-7
Nc1nonc1-c1nc2ccccc2n1Cc1ccccc1,51,43*,-0.54,5,-2,39
O=C1c2cccc3cccc(c23)C(=O)N1c1nncs1,-29*,3,-1.3,2,-2,-6
CC1CCN(Cc2ccc(NC(=O)C3CCN(c4nnc(-n5cccc5)s4)CC3)cc2)CC1,84,6,-0.51,13,x,67*
CCCn1c(NC(=O)c2ccccc2)nc2ccccc21,88,-2,2.6,2,-1,-8
C/C(=N\O)C(=O)C(CN1CCCCC1)CN1CCCCC1,-12*,5,0.47,5,6,1
Cn1cccc1Cc1nnc(SCC(=O)Nc2ccc(F)cc2)n1-c1ccc(F)cc1,86,-10,0.09,1,-9,13
C=CCn1c(=O)c2ccccc2n2c(SCc3cc(=O)n4ccsc4n3)nnc12,-15*,7,-1.1,-4,-7,-4
CCOC(=O)c1ccccc1NC(=O)Cn1c(-c2nonc2N)nc2ccccc21,51,5,-0.49,59*,-5,44
CC1CCN(S(=O)(=O)c2ccc(Cl)cc2)CC1,170,6,1.1,0,19,12
Cc1ccccc1S(=O)(=O)NC1OC(=O)C(Cl)=C1Cl (stereo not drawn),67,3,-1.1,2,-7,-11
COc1ccc(-c2noc(C3CCCN(C(=O)c4ccccc4OC)C3)n2)cc1OC (stereo not drawn),46,3,-0.41,10,11,23
SMILES,HER2 expr 66K,CatB mix inh,WNV protease inh,CatB inh,CatS block,CatL inh
COC(=O)c1cc(C(=O)OC)cc(S(=O)(=O)Nc2ccc(Cl)c(N)c2)c1,92,3,-0.46,-6,-1,0
COc1ccc(CCNC(=O)CSc2nnc(-c3ccc(F)cc3)o2)cc1OC,105,-2,-6.1*,-2,-39,-3
CC(C(=O)Nc1ccc(S(=O)(=O)N2CCOCC2)cc1)N(c1ccccc1)S(C)(=O)=O (stereo not drawn),89,2,1.2,0,4,0
CCn1c(=O)c(C(=O)Nn2c(C)nc3ccccc3c2=O)c(O)c2ccccc21,53,-7,-0.99,2,-1,-7
Cn1nnnc1Sc1ncnc2scc(-c3ccccc3)c12,0.6*,-3,1.4,-5,-4,13
O=C(Oc1ccc2c(c1)OCO2)c1cc2c(s1)CCC2,-7.5*,5,0.46,4,9,14
O=C(CSc1nnc(-c2cccs2)o1)N1CCCc2ccccc21,134,2,-0.21,0,-2,-9
Cc1ccc2c(c1)N(CC(=O)OC(CC(C)C)C(=O)NC1CCCC1)C(=O)CO2 (stereo not drawn),-24*,5,-1,-4,1,-5
CC(=O)/C(CN1CCCCC1)=N\O,91,-6,-1.2,-2,2,8
COc1ccc(CNc2nc3c(c(=O)n(Cc4ccc(Cl)cc4)c(=O)n3C)n2C)cc1,97,0,-0.75,-3,0,2
CCOc1ccc(N(CC)S(=O)(=O)c2ccc3c(c2)oc(=O)n3C)cc1,88,-1,0.33,4,7,13
Cc1onc(-c2ccccc2)c1C(N)=O,98,-11,-0.04,-3,10,2
CN(C)CC(C(=O)c1ccccc1)c1ccccc1 (stereo not drawn),-55*,7,-0.21,3,-6,-5
N#Cc1nc(-c2ccco2)oc1N1CCC(C(N)=O)CC1,119,1,-0.18,1,-11,-49
COC(=O)CSc1cc(SCC(=O)OC)c(C#N)c(SCC(=O)OC)c1,2.9*,-4,-0.2,-2,-3,-3
CC(C)Cc1nc2oc3c(N4CCN(C)CC4)ncnc3c2c2c1CCCC2,78,2,-0.88,0,1,-3
Cn1c(=O)c(=O)n(C)c2cc(S(=O)(=O)N3CCCCCC3)ccc21,75,46*,-1.2,-8,-5,-5
Cc1cc(C)nc(N(C#N)CC(=O)N2CCC(C(N)=O)CC2)n1,94,7,0.55,-1,-20,-3
O=C(Nc1cccc2ccccc12)c1cnccn1,98,3,-0.3,2,6,15
COc1ccc(-c2nc(C(N)=O)c3[nH]c(=O)n(-c4cccc(Cl)c4)c3n2)cc1OC,-12*,2,-0.11,2,0,21
CC1(C)CCCC2=C1CC1C(=O)N(Cc3cccnc3)C(=O)C1C2 (stereo not drawn),-22*,4,0.6,2,13,5
O=C(O)c1ccccc1C(=O)NCc1ccc(F)cc1,122,-1,-1.1,21*,2,12
O=C(C1CCCN(Cc2ccc3c(c2)OCO3)C1)N1CCCC1 (stereo not drawn),156,-6,0.13,5,14,15
